Assay outcomes from PubChem.
Pf growth 48h – inhibits P. falciparum growth in the first generation, 48 h; 5.9% of 310,000 active; P. falciparum luciferase growth in erythrocytes, 48 h; Potency, µM (highest dose often 28.7 µM), most hits filed as inhibitors
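Compounds are pin-transferred into medium, infected erythrocytes (2% hematocrit, 0.1% parasitemia final) are added, and plates sit one parasite generation at 37 C in 5% CO2. Detection reagent is then added and luminescence measured.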
HCV inhibitor – inhibitors of hepatitis C virus infection; Potency, µM (highest dose often 41.8 µM), usual class: inhibitors; Huh7.5.1 HCVcc-Cre infection, luciferase reporter, 44 h; 3.4% of 340,000 active
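HCVcc-Cre virus at an moi near 0.5 was added right after compound to cells cultured 4 h from seeding (1,000 cells/well). Luciferase activity was determined 44 h later, 15 min after substrate addition at RT.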
Pf growth 96h – P. falciparum growth inhibition at 96 hour, primary screen for plastid delayed-death inhibitors | 6.9% of 320,000 active | Potency, µM (top dose mostly 28.7 µM), actives largely listed as inhibitors | P. falciparum luciferase reporter growth, 96 h | AID 504834
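Luminescence readout: decreased luciferase signal marks inhibited growth of reporter-expressing P. falciparum in infected red cells (2% hematocrit, 0.05% parasitemia final), exposed to compound two generations (96 h, 37 C, 5% CO2).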
HCMV inh – blocks human cytomegalovirus replication. activity change, negative = inhibition, % at 57.5 µM. 4.5% of 410,000 active. AID 1259415. HFF cells, HCMV-luciferase reporter, 72 h; hits give low values; in the data active = activity change below about -60%; inconclusive = no clear call, values can overlap the other calls; inactive = above about -39%
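Screen run at 2 compound doses on HFFs infected with reporter HCMV, MOI 1 PFU/cell. Luciferase activity from cell lysates at 72 h post infection gave inhibition relative to buffer-only and Salinomycin wells.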
Hits are given with their value; . = inactive; ? = inconclusive; / = no result shown; ! = not active in a repeat; [ ] = remark or other dose. An excerpt weighted towards active compounds, which were near 13% of everything screened. Unless noted, calls come from the whole dose curve; as a rule, active = well fitted inhibition curve with a large enough effect; inconclusive = small, poorly fitted or top-dose-only effect, or another doubt; inactive = no such curve, though single readings can be large or run the other way.

SMILES	Pf growth 48h	HCV inhibitor	Pf growth 96h	HCMV inh
CCOc1ccc(CNC(=O)c2cccn2-c2nnc(N3CCCCC3)s2)cc1OC	/	/	/	.
CCCC1c2ccc(C)n2CCN1C(=O)Nc1ccccc1Cl (centres undefined)	?	.	2.6µM	.
CSc1ccc(CNc2nnnn2C)cc1	.	.	.	-80.6
O=C(CCc1ccccc1Cl)Nc1cccc(S(=O)(=O)N2CCCC2)c1	?	?	?	.
CCC(=O)NC(=S)Nc1cccc(Cl)c1N1CCCCC1	12µM	?	7.4µM	?
Nc1c(S(=O)(=O)c2ccccc2)c2nc3ccccc3nc2n1CCN1CCOCC1	?	.	?	/
C[C@H]1CC[C@@H]2[C@@H](C)[C@H]3[C@H](C[C@H]4[C@@H]5CC=C6CC(O[C@@H]7O[C@H](CO)[C@H](O)[C@H](O[C@@H]8O[C@H](CO)[C@@H](O)[C@H](O)[C@H]8O)[C@H]7O[C@H]7O[C@@H](C)[C@H](O)[C@@H](O)[C@H]7O)CC[C@]6(C)[C@H]5CC[C@]34C)N2C1 (some centres undefined)	.	/	.	/
Cc1c(C(=O)Nc2nc(-c3ccc(F)cc3)ns2)oc2ccc(Cl)cc12	/	/	/	.
O=C(C1CCC(Cn2c(=O)c3sccc3n(Cc3ccc(F)cc3)c2=O)CC1)N1CCOCC1 (centres undefined)	/	/	/	.
O=C1CN(C(=O)/C=C/c2cccc(Cl)c2)c2ccccc2N1	?	14.1µM	?	.
CCN(Cc1ccccc1)Cc1ccc(OCc2ccccc2)c(OC)c1	?	.	.	.
Fc1ccccc1COc1ccc(Br)cc1CNCc1ccncc1	/	.	12µM	.
CCC(=O)Nc1ccc(-c2nnc(-c3ccccc3)o2)cc1	.	.	.	.
O=C(NCCC1=CCCCC1)C1CCN(C(=O)N2CCOc3ccccc32)CC1	/	/	/	.
CC(C)(C)c1nnc(N/N=C/c2cc(Br)ccc2O)n(N)c1=O	3.3µM	?	8.3µM	-101
O=C(O)c1cccc(S(=O)(=O)NCc2cccs2)c1	.	.	.	.
COC(=O)c1[nH]c2ccc(F)cc2c1NC(=O)CCN1CCN(Cc2ccc3c(c2)OCO3)CC1	12µM	?	.	.
O=S(=O)(NCc1ccccc1)c1ccc(S(=O)(=O)N(Cc2ccccn2)Cc2ccco2)cc1	/	.	.	.
CCCOP(=O)(c1ccccc1)c1ccccc1	.	.	.	.
CC(=O)N(CCC1(c2ccc(C)cc2)CCOC(C(C)C)C1)Cc1ccco1 (centres undefined)	5.86µM	.	4.15µM	.
COc1cccc(NC2=C(NCCO)C(=O)c3ccccc3C2=O)c1	.	.	.	.
O=C(C1CC1)N1CCCC(c2ccc(Cl)cc2)=N1	.	?	.	.
O=C(CCCn1c(=O)c2cccn2c2ccccc21)NCc1ccccc1Br	/	/	/	.
CN(Cc1ccccc1)C(=O)c1ccc(CSc2nc3cccnc3n2Cc2ccccc2F)cc1	/	/	/	.
CCCCNc1c(-c2ccccn2)nc2nc(C)cc(C)n12	/	/	/	.
SMILES	Pf growth 48h	HCV inhibitor	Pf growth 96h	HCMV inh
O=C(CCCN1C(=O)C(c2ccccc2)Oc2cccnc21)Nc1cccc(F)c1 (centres undefined)	10µM	.	?	.
CCCCN1C(=O)c2ccc(C(=O)Nc3c(N)n(CCCC)c(=O)n(C)c3=O)cc2C1=O	.	.	5.22µM	.
CCOc1ccc(-c2nc(N)ncc2Oc2ccccc2Br)c(O)c1	/	?	3.3µM	.
CCOC(=O)C1=C(C)N=c2s/c(=C\c3cccc(OCC(=O)O)c3)c(=O)n2C1c1ccccc1OC (centres undefined)	?	.	?	.
O=C(C1CCN(S(=O)(=O)c2ccc(F)cc2)CC1)N1CC=C(c2ccccc2)CC1	10.4µM	?	.	-100.7
O=C(NCc1ccccc1)C(=O)Nc1ccc2nc3n(c(=O)c2c1)CCCCC3	/	/	/	.
Cc1ccc(CCNC(=O)c2cn(C)c3ccc(S(=O)(=O)N(C)C4CCCCC4)cc3c2=O)cc1	/	/	/	.
COC(=O)c1[nH]c2ccc(C)cc2c1NC(=O)CN1CCCC(C)(C)C1	?	13µM	12µM	?
COc1ccc(C2Nc3ccccc3C(=O)N2Cc2ccco2)cc1COc1ccc(NC(C)=O)cc1 (centres undefined)	?	?	10µM	-62
CCOc1ccccc1OCCCC(=O)N(C)CC(=O)Nc1cc(C)ccc1C	.	.	.	-70
COc1ccc2c3c([nH]c2c1)C1CC2C(CC(O)C(OC)C2C(=O)O)CN1CC3 (centres undefined)	9.3µM	.	3.7µM	.
COc1ccccc1N1CCN(C(=O)C2CCCN(S(=O)(=O)c3ccc4c(c3)CCCN4C(C)=O)C2)CC1 (centres undefined)	?	10µM	.	-89!
CCOC(=O)c1ccc(NC(=O)CSc2nc3ncc(Br)c(C)c3[nH]2)cc1	/	/	/	.
O=c1nc(Nc2ccc(OCc3ccccc3)cc2)sc2ncccc12	.	.	.	-87.8
Cc1ccc(S(=O)(=O)N2CCC(C(=O)Nc3ccc(C(C)C)cc3)CC2)cc1	?	11µM	?	.
COc1ccc(-c2nnc(Nc3nc4c(OC)cccc4s3)o2)c(OC)c1	10µM	6.3µM	.	/
C=CC(=O)N=c1sc2ccccc2n1-c1ccccc1	.	11µM	?	.
C/C(=N\NC(=O)c1ccccc1)c1c(C)[nH]n(-c2ccccc2)c1=O	.	?	.	-97
Cc1cccc(C)c1NC(=O)c1nc(SC(C)C)ncc1Cl	/	/	/	.
CCOC(=O)c1sc2ccc(S(=O)(=O)N3CCCCC3)cc2c1N	.	?	.	?
CCOC(=O)C1CCCN(S(=O)(=O)c2ccc3c(c2)CCCN3C(C)=O)C1 (centres undefined)	/	/	/	.
CCCNC(=O)c1ccc(SCC(=O)N(CC)CC)c([N+](=O)[O-])c1	.	?	.	-67
O=C1OCC2=Nc3cccc4cccc(c34)N12	/	/	/	.
Cc1ccc(S(=O)(=O)N2CCC(C(=O)NCCN3CCCCCC3)CC2)cc1	12µM	?	.	.
O=C(Nc1cccc(-c2ccc(N3CCOCC3)nn2)c1)c1ccc([N+](=O)[O-])cc1	?	?	9.3µM	.
O=C(CCS(=O)(=O)c1nc(-c2ccc3c(c2)OCO3)cc(C(F)(F)F)n1)Nc1ccccc1C(F)(F)F	/	/	/	.
OC(c1cccs1)(c1cccs1)C1C[N+]2(CF)CCC1CC2 (centres undefined)	10µM	.	2.3µM	.
O=C(CN1C(=O)C2CC=C(Cl)CC2C1=O)Nc1ccc(C(=O)O)cc1 (centres undefined)	.	.	13.1µM	.
Nc1c(C(=O)Nc2ccc(S(=O)(=O)N3CCCC3)cc2)sc2nc3cc4c(cc3cc12)CCC4	1.85µM	?	.	?
